Compounds without any hit were thinned out: in the full panel of roughly 79,000, 15% have a hit. Active and inactive are the calls of the source. Cut-off read from the data, not from the text of the source: active = growth inhibition above about 70%; inactive = the rest.

The nature of assay [1]: NCI Yeast Anticancer Drug Screen. Data for the rad50 strain (AID 155).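 Note: 0% = growth of vehicle-only cultures of the same strain.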 The settings on record: S. cerevisiae rad50 strain growth inhibition, hits give high values. The method in brief:
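Cells are treated with compound, grown, and their growth is then scored against vehicle-only cultures of the same repair-deficient yeast strain.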

Assay [2] in a line: NCI Yeast Anticancer Drug Screen. Data for the mec2-1 strain (AID 157). To be noted: S. cerevisiae mec2-1 strain, hits give high values. The method in brief: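 Compounds were applied to mec2-1 yeast cells. Their growth was then compared with that of vehicle-treated cultures to give growth inhibition.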
The nature of assay [3]: NCI Yeast Anticancer Drug Screen. Data for the sgs1 mgt1 strain (AID 161).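 Note: 0% = growth of cultures given vehicle only.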 The settings on record: S. cerevisiae sgs1 mgt1 strain, hits give high values. The method in brief:
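Growth of a repair-deficient yeast mutant was monitored after compound treatment and expressed as inhibition relative to vehicle-treated cultures.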

A short description of assay [4]: NCI Yeast Anticancer Drug Screen. Data for the cln2 rad14 strain (AID 165).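 Note: 0% = growth equal to vehicle treated cultures.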 To be noted: S. cerevisiae cln2 rad14 strain, hits give high values. The method in brief: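 Strain: cln2 rad14 yeast, altered in cell cycle control and DNA damage repair. Read-out: growth inhibition vs vehicle.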
A short description of assay [5]: NCI Yeast Anticancer Drug Screen. Data for the bub3 strain (AID 167). To be noted: S. cerevisiae bub3 mutant strain, hits give high values. The method in brief: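 Part of a panel of yeast mutants defective in DNA damage repair or cell cycle regulation. Each strain is grown with compound, and inhibition is calculated relative to solvent-treated cultures.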
Assay [6] can be described thus: NCI Yeast Anticancer Drug Screen. Data for the mlh1 rad18 strain (AID 175). The settings on record: S. cerevisiae mlh1 rad18 strain growth inhibition, hits give high values. The method in brief:
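A repair-deficient yeast strain is exposed to test compound, and growth is scored relative to vehicle-treated controls.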

[7] abbreviates: at 5.0 µM (retest, dose inferred, filed as 0.5).
[8] abbreviates: at 50.0 µM (retest, dose inferred, filed as 5.0).

As to `N=Cc1cc([N+](=O)[O-])ccc1O`, the growth inhibition was -5% (inactive) in assay [1] (setting [7]); 94% (active) in assay [1] (setting [8]); 96.8% (active) in assay [1] (at 50.0 µM); -1% (inactive) in assay [2] (setting [7]); 98% (active) in assay [2] (setting [8]); 93% (active) in assay [2] (at 50.0 µM). Besides, the growth inhibition in assay [3] (setting [7]) was -2% (inactive); in assay [3] (setting [8]), 93% (active); in assay [3] (at 50.0 µM), 98.5% (active); in assay [4] (setting [7]) it was 16% (inactive); in assay [4] (setting [8]), 95% (active); in assay [4] (at 50.0 µM) it was 94.5% (active). For the same compound, the growth inhibition in assay [5] (setting [7]) was -20% (inactive); in assay [5] (setting [8]), 96% (active); in assay [5] (at 50.0 µM) it was 71.3% (active); in assay [6] (setting [7]) it was 12% (inactive); in assay [6] (setting [8]), 98% (active); in assay [6] (at 50.0 µM), 98.2% (active).

On to `COc1cccc(C2CC(C)(O)Oc3cc4c(cc32)OCO4)c1` (stereo not given), for which the growth inhibition in assay [1] (setting [7]) was 4% (inactive); in assay [1] (setting [8]), 36% (inactive); in assay [1] (at 50.0 µM) it was 33.8% (inactive); in assay [2] (setting [7]), 5% (inactive); in assay [2] (setting [8]) it was 16% (inactive); in assay [2] (at 50.0 µM), 50.7% (inactive). For the same compound, the growth inhibition in assay [3] (setting [7]) is -12% (inactive); in assay [3] (setting [8]), 9% (inactive); in assay [3] (at 50.0 µM) it was 29.4% (inactive); in assay [4] (setting [7]) it was 8% (inactive); in assay [4] (setting [8]) it was 44% (inactive); in assay [4] (at 50.0 µM) it was 54.6% (inactive). Also, the growth inhibition in assay [5] (setting [7]) is 2% (inactive); in assay [5] (setting [8]), 57% (inactive); in assay [5] (at 50.0 µM) it was 46.4% (inactive); in assay [6] (setting [7]), -14% (inactive); in assay [6] (setting [8]), 38% (inactive); in assay [6] (at 50.0 µM), 53% (inactive).

Regarding `O=C1C(N2CCOCC2)=C(Cl)C(=O)c2ncccc21`, the growth inhibition is 66% (inactive) in assay [1] (setting [7]); 95% (active) in assay [1] (setting [8]); 83.8% (active) in assay [1] (at 50.0 µM); 30% (inactive) in assay [2] (setting [7]); 97% (active) in assay [2] (setting [8]); 83.8% (active) in assay [2] (at 50.0 µM). The growth inhibition is 35% (inactive) in assay [3] (setting [7]); 96% (active) in assay [3] (setting [8]); 89.8% (active) in assay [3] (at 50.0 µM); 13% (inactive) in assay [4] (setting [7]); 92% (active) in assay [4] (setting [8]); 89% (active) in assay [4] (at 50.0 µM). Also, the growth inhibition in assay [5] (setting [7]) is 31% (inactive); in assay [5] (setting [8]), 97% (active); in assay [5] (at 50.0 µM) it was 89.7% (active); in assay [6] (setting [7]), 61% (inactive); in assay [6] (setting [8]), 96% (active); in assay [6] (at 50.0 µM), 89.3% (active).

For `O=C1OC(c2ccccc2)(c2ccc(-c3ccccc3O)cc2)c2ccccc21` (stereo not given), the growth inhibition is 87% (active) in assay [1] (setting [7]); 90% (active) in assay [1] (setting [8]); 94.2% (active) in assay [1] (at 50.0 µM); 71% (active) in assay [2] (setting [7]); 92% (active) in assay [2] (setting [8]); 95.1% (active) in assay [2] (at 50.0 µM). Further, the growth inhibition in assay [3] (setting [7]) was 89% (active); in assay [3] (setting [8]), 93% (active); in assay [3] (at 50.0 µM), 93% (active); in assay [4] (setting [7]) it was 60% (inactive); in assay [4] (setting [8]), 90% (active); in assay [4] (at 50.0 µM) it was 92.9% (active). The growth inhibition is 61% (inactive) in assay [5] (setting [7]); 90% (active) in assay [5] (setting [8]); 95.1% (active) in assay [5] (at 50.0 µM); 92% (active) in assay [6] (setting [7]); 91% (active) in assay [6] (setting [8]); 93.5% (active) in assay [6] (at 50.0 µM).

As for `C=CC1(C)CCC2C(=CCC3C2(C)CC(O)C(O)C3(C)COC2OC(CO)C(O)C(O)C2O)C1` (stereo not given), the growth inhibition is 1% (inactive) in assay [1] (setting [7]); 99% (active) in assay [1] (setting [8]); 93.1% (active) in assay [1] (at 50.0 µM); -1% (inactive) in assay [2] (setting [7]); 100% (active) in assay [2] (setting [8]); 94.1% (active) in assay [2] (at 50.0 µM). The growth inhibition is -1% (inactive) in assay [3] (setting [7]); 99% (active) in assay [3] (setting [8]); 94.1% (active) in assay [3] (at 50.0 µM); 1% (inactive) in assay [4] (setting [7]); 99% (active) in assay [4] (setting [8]); 90.5% (active) in assay [4] (at 50.0 µM). Besides, the growth inhibition is 0% (inactive) in assay [5] (setting [7]); 99% (active) in assay [5] (setting [8]); 93.6% (active) in assay [5] (at 50.0 µM); 0% (inactive) in assay [6] (setting [7]); 82% (active) in assay [6] (setting [8]); -41.4% (inactive) in assay [6] (at 50.0 µM).

Values taken from PubChem BioAssay (NCI).
